# In PMC8384837, “Expanding the binding specificity for RNA recognition by a PUF domain”:
# Changes are numbered by the printed parent chain.
# Assays:
# Assay in all cases: yeast three-hybrid, YBZ-1, SC-Leu-His + 0.5 mM 3-AT, 4 days
# Conditions in all cases: tags: N-Gal4 AD-HA kept; label: inside an RPR1-promoter hybrid RNA with tandem MS2 sites; ssRNA
# PUM1 PUF domain R1-MYR = PUM1 PUF domain R1-MYR (Homo sapiens, UniProt Q14671 828-1176, S863M;R864Y;Q867R)
# Outline: (§1)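 A centromeric plasmid in strain YBZ-1 co-expressed Pumilio-1 PUF domain libraries, randomized at the three base-contacting residues of each repeat, with matching RNA elements; the strain carries a LexA–MS2 coat fusion and a HIS3 reporter. After four days on SC-Leu (input) or SC-Leu-His + 0.5 mM 3-AT (selection), the repeat regions were PCR-amplified and Illumina-sequenced. The interaction score is the log change in variant frequency from input to selection, using log2 and a pseudocount of 1 where absent.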
# PUM1 PUF domain R8-RFC = PUM1 PUF domain R8-RFC (Homo sapiens, UniProt Q14671 828-1176, N1122R;Y1123F;Q1126C)
# Outline: as §1
# PUM1 PUF domain R5-RRC = PUM1 PUF domain R5-RRC (Homo sapiens, UniProt Q14671 828-1176, C1007R;Q1011C)
# Outline: as §1
# PUM1 PUF domain R5-MGR = PUM1 PUF domain R5-MGR (Homo sapiens, UniProt Q14671 828-1176, C1007M;R1008G;Q1011R)
# Outline: as §1
# PUM1 PUF domain R4-GRG = PUM1 PUF domain R4-GRG (Homo sapiens, UniProt Q14671 828-1176, N971G;H972R;Q975G)
# Outline: as §1
# PUM1 PUF domain R3-PWG = PUM1 PUF domain R3-PWG (Homo sapiens, UniProt Q14671 828-1176, C935P;R936W;Q939G)
# Outline: as §1
# PUM1 PUF domain R8-NFV = PUM1 PUF domain R8-NFV (Homo sapiens, UniProt Q14671 828-1176, Y1123F;Q1126V)
# Outline: as §1
# PUM1 PUF domain R3-TRA = PUM1 PUF domain R3-TRA (Homo sapiens, UniProt Q14671 828-1176, C935T;Q939A)
# Outline: as §1
# PUM1 PUF domain R3-AWG = PUM1 PUF domain R3-AWG (Homo sapiens, UniProt Q14671 828-1176, C935A;R936W;Q939G)
# Outline: as §1
# PUM1 PUF domain R6-GRQ = biological target: T1, PUM1 PUF domain R6-GRQ (Homo sapiens, UniProt Q14671 828-1176, N1043G;Y1044R)
# T1 sequence: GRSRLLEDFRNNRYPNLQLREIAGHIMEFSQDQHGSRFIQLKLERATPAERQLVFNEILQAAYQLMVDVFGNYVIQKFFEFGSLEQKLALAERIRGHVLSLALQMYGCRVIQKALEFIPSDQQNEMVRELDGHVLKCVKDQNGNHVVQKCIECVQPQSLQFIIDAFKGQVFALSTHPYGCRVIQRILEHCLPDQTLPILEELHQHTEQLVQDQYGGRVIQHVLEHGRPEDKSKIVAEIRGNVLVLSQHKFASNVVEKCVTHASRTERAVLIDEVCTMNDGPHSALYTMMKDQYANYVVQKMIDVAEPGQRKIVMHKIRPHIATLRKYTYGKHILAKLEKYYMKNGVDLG
# Outline: as §1
# PUM1 PUF domain R6-AYM = biological target: T2, PUM1 PUF domain R6-AYM (Homo sapiens, UniProt Q14671 828-1176, N1043A;Q1047M)
# T2 sequence: T1 sequence with G216A, R217Y, Q220M
# Outline: as §1
# PUM1 PUF domain R8-KWH = PUM1 PUF domain R8-KWH (Homo sapiens, UniProt Q14671 828-1176, N1122K;Y1123W;Q1126H)
# Outline: as §1
# PUM1 PUF domain R3-APM = PUM1 PUF domain R3-APM (Homo sapiens, UniProt Q14671 828-1176, C935A;R936P;Q939M)
# Outline: as §1
# PUM1 PUF domain R4-CPN = PUM1 PUF domain R4-CPN (Homo sapiens, UniProt Q14671 828-1176, N971C;H972P;Q975N)
# Outline: as §1
sequence,measurement,setting,value
GGCUAGAACUAGUGGAUCCCCCGGCGCCCGGCGGCUCGAGCCCGGGUAAGUGUAAAUUGUCUGCAUGCCGCCGGGCGCCAUGCCUGCAGGUCGACUCUAGAAAACAUG,binding signal,PUM1 PUF domain R1-MYR,3.58 log2 enrichment (interaction score)
GGCUAGAACUAGUGGAUCCCCCGGCGCCCGGCGGCUCGAGCCCGGGUAAGCGUAAAUAGUCUGCAUGCCGCCGGGCGCCAUGCCUGCAGGUCGACUCUAGAAAACAUG,binding signal,PUM1 PUF domain R8-RFC,5.87 log2 enrichment (interaction score)
GGCUAGAACUAGUGGAUCCCCCGGCGCCCGGCGGCUCGAGCCCGGGUAAGUGUUAAUAGUCUGCAUGCCGCCGGGCGCCAUGCCUGCAGGUCGACUCUAGAAAACAUG,binding signal,PUM1 PUF domain R5-RRC,4.61 log2 enrichment (interaction score)
GGCUAGAACUAGUGGAUCCCCCGGCGCCCGGCGGCUCGAGCCCGGGUAAGUGUCAAUAGUCUGCAUGCCGCCGGGCGCCAUGCCUGCAGGUCGACUCUAGAAAACAUG,binding signal,PUM1 PUF domain R5-RRC,3.9 log2 enrichment (interaction score)
same,binding signal,PUM1 PUF domain R5-MGR,3.14 log2 enrichment (interaction score)
GGCUAGAACUAGUGGAUCCCCCGGCGCCCGGCGGCUCGAGCCCGGGUAAGUGUACAUAGUCUGCAUGCCGCCGGGCGCCAUGCCUGCAGGUCGACUCUAGAAAACAUG,binding signal,PUM1 PUF domain R4-GRG,0.59 log2 enrichment (interaction score)
GGCUAGAACUAGUGGAUCCCCCGGCGCCCGGCGGCUCGAGCCCGGGUAAGUGUAUAUAGUCUGCAUGCCGCCGGGCGCCAUGCCUGCAGGUCGACUCUAGAAAACAUG,binding signal,PUM1 PUF domain R4-GRG,2.09 log2 enrichment (interaction score)
GGCUAGAACUAGUGGAUCCCCCGGCGCCCGGCGGCUCGAGCCCGGGUAAGUGUAAAUAGUCUGCAUGCCGCCGGGCGCCAUGCCUGCAGGUCGACUCUAGAAAACAUG,binding signal,PUM1 PUF domain R3-PWG,4.24 log2 enrichment (interaction score)
same,binding signal,PUM1 PUF domain R8-NFV,3.02 log2 enrichment (interaction score)
same,binding signal,PUM1 PUF domain R3-TRA,3.6 log2 enrichment (interaction score)
same,binding signal,PUM1 PUF domain R3-AWG,3.6 log2 enrichment (interaction score)
same,binding signal,PUM1 PUF domain R4-GRG,5.19 log2 enrichment (interaction score)
same,binding signal,PUM1 PUF domain R8-RFC,4.53 log2 enrichment (interaction score)
same,binding signal,PUM1 PUF domain R6-GRQ,3.49 log2 enrichment (interaction score)
same,binding signal,PUM1 PUF domain R6-AYM,4.27 log2 enrichment (interaction score)
same,binding signal,PUM1 PUF domain R8-KWH,4.79 log2 enrichment (interaction score)
same,binding signal,PUM1 PUF domain R3-APM,2.44 log2 enrichment (interaction score)
same,binding signal,PUM1 PUF domain R4-CPN,3.19 log2 enrichment (interaction score)
same,binding signal,PUM1 PUF domain R5-RRC,2.21 log2 enrichment (interaction score)
same,binding signal,PUM1 PUF domain R5-MGR,1.08 log2 enrichment (interaction score)
